Results reported in the supplement of paper PMC12067926.
Unmarked numbers belong to inactive results.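 The calls were made as follows: active = growth AUC significantly below the DMSO wells by Dunnett test; inactive = the rest.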

Tested on: Bacillus 1 (Bacillus foraminis)
Test: relative growth (AUC of 72 h growth curve relative to DMSO control, dAUC) (ratio); higher = more growth (less inhibition), active = hit call of the paper
Conditions: 20 µM
Protocol: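 Environmental bacterial isolates (Iceland stream sediment and Silwood Park soil) and whole stream-sediment communities were grown in LB from a 1:100 dilution with each pesticide at 20 µM (1% DMSO). A600 was read hourly for 72 h and the area under a spline-fitted growth curve (AUC) was computed. dAUC is the mean AUC of 3 biological replicates divided by the mean AUC of the DMSO controls. Significance was tested by Dunnett's test against the DMSO control.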

Row | SMILES | relative growth
1 | O=C1C2(Cl)C3(Cl)C4(Cl)C(Cl)(Cl)C5(Cl)C3(Cl)C1(Cl)C5(Cl)C24Cl (stereo not given) | 0.959
2 | CCCSP(=O)(OCC)Oc1ccc(Br)cc1Cl (stereo not given) | 1.07
3 | CC(C)N(C)S(=O)(=O)NC(=O)c1cc(-n2c(=O)cc(C(F)(F)F)n(C)c2=O)c(F)cc1Cl | 0.998
4 | Cc1ccc(/N=C/N(C)/C=N/c2ccc(C)cc2C)c(C)c1 | 1.01
5 | COP(=S)(OC)Oc1ccc(SC)c(C)c1 | 0.995
6 | COC(=O)NC(=S)Nc1ccccc1NC(=S)NC(=O)OC | 0.942
7 | CCCN(CCOc1c(Cl)cc(Cl)cc1Cl)C(=O)n1ccnc1 | 1.07
8 | CC(Oc1ccc(Oc2ncc(C(F)(F)F)cc2Cl)cc1)C(=O)O (stereo not given) | 1
9 | CC(C)N(C(=O)COc1nnc(C(F)(F)F)s1)c1ccc(F)cc1 | 0.999
10 | CC(C)(C)c1ccc(CSc2cnn(C(C)(C)C)c(=O)c2Cl)cc1 | 1.03
11 | CC(Oc1ccc(Oc2nc3ccc(Cl)cc3o2)cc1)C(=O)O (stereo not given) | 1.02
12 | N#C/N=C1\SCCN1Cc1ccc(Cl)nc1 | 1.08
13 | CC1(C)C(C=C(Cl)Cl)C1C(=O)OC(C#N)c1ccc(F)c(Oc2ccccc2)c1 (stereo not given) | 0.94
14 | CC(C)N1C(=O)N(c2ccccc2)CS/C1=N\C(C)(C)C | 1.04
15 | N#Cc1c[nH]cc1-c1cccc2c1OC(F)(F)O2 | 0.935
16 | CN1COCN(Cc2cnc(Cl)s2)/C1=N\[N+](=O)[O-] | 1.02
17 | N#CCNC(=O)c1cnccc1C(F)(F)F | 1.03
18 | Clc1ccc(C(c2ccc(Cl)cc2)C(Cl)(Cl)Cl)cc1 | 1.06
19 | CO/C=C(/C(=O)OC)c1ccccc1Oc1cc(Oc2ccccc2C#N)ncn1 | 1.03
20 | CCCC1COC(Cn2cncn2)(c2ccc(Cl)cc2Cl)O1 (stereo not given) | 0.942

Row | SMILES | relative growth
21 | CCN(CC)c1nc(C)cc(OP(=S)(OC)OC)n1 | 1.03
22 | Cc1c(COC(=O)[C@@H]2[C@H](/C=C(\Cl)C(F)(F)F)C2(C)C)cccc1-c1ccccc1 (racemic) | 0.976
23 | OC(Cc1ccccc1Cl)(Cn1nc[nH]c1=S)C1(Cl)CC1 (stereo not given) | 0.988
24 | CS(=O)(=O)c1ccc(C(=O)C2C(=O)CCCC2=O)c([N+](=O)[O-])c1 | 0.961
25 | CCCC(Cn1cncn1)c1ccc(Cl)cc1Cl (stereo not given) | 1.1
26 | N#Cc1nn(-c2c(Cl)cc(C(F)(F)F)cc2Cl)c(N)c1[S+]([O-])C(F)(F)F (stereo not given) | 1.01
27 | CCCCOC(=O)[C@H](C)Oc1ccc(Oc2ccc(C#N)cc2F)cc1 | 1.07
28 | COP(=S)(OC)SCN1C(=O)c2ccccc2C1=O | 1.04
29 | N#CC(CCc1ccc(Cl)cc1)(Cn1cncn1)c1ccccc1 (stereo not given) | 0.836
30 | O=C1c2ccccc2C(=O)N1SC(Cl)(Cl)Cl | 1.12
31 | C/C(=N\C#N)N(C)Cc1ccc(Cl)nc1 | 0.921
32 | ClC1C(Cl)C(Cl)C(Cl)C(Cl)C1Cl (stereo not given) | 1.11
33 | C#CCN1C(=O)COc2cc(F)c(N3C(=O)C4=C(CCCC4)C3=O)cc21 | 1.14
34 | CNC(=O)c1cc(C#N)cc(C)c1NC(=O)c1cc(Br)nn1-c1ncccc1Cl | 0.935
35 | CCNc1nc(Cl)nc(NC(C)C)n1 | 0.997
36 | CC1=NNC(=O)N(/N=C/c2cccnc2)C1 | 1.16
37 | Oc1ccc(Cl)cc1Cc1cc(Cl)ccc1O | 0.81
38 | C#CCOc1ccc(CCNC(=O)C(OCC#C)c2ccc(Cl)cc2)cc1OC (stereo not given) | 1.06
39 | CC1(C)C(C=C(Cl)Cl)C1C(=O)OCc1cccc(Oc2ccccc2)c1 (stereo not given) | 1.06
40 | COCC(=O)N(c1c(C)cccc1C)C(C)C(=O)OC (stereo not given) | 1.11
